In PubChem BioAssay (NCATS):
Values joined by “and” are separate entries in the source; they are usually repeats but may differ in a detail not shown here. Equal entries are not always repeated. Results filed as inconclusive are left out. Active and inactive are the calls of the source. Calls follow the shape of the dose curve; as a rule, active = well fitted inhibition curve with a large enough effect; inconclusive = small, poorly fitted or top-dose-only effect; inactive = flat fitted curve, though single readings scatter.

Legend:
CRL-7250 = normal cell line; assay: Cytotoxic Profiling of Annotated Libraries Using Quantitative High-Throughput Screening (AID 1296008); settings: Five cell lines viability, CellTiter-Glo ATP luminescence, 48-72 h; max response: stronger effect = lower value; as to max response: % is scaled to controls: 0 for no effect and ±100 for the full control effect
Procedure, shortened: (§1)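 Compounds were pin-transferred onto cells and incubated 48 or 72 hr at 37 degree Celsius, 95% humidity. CellTiter-Glo was added, plates sat 10 min at room temperature, then ATP-coupled luminescence was imaged as the viability read-out.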

HEK293 = assay: as above; settings: Five cell lines viability, CellTiter-Glo ATP luminescence, 48-72 h; max response: stronger effect = lower value
Procedure, shortened: as §1

HaCat [1] = assay: as above; settings: Five cell lines viability, CellTiter-Glo ATP luminescence, 48-72 h; max response: stronger effect = lower value
Procedure, shortened: as §1

KB-3-1 = assay: as above; settings: Five cell lines viability, CellTiter-Glo ATP luminescence, 48-72 h; max response: stronger effect = lower value
Procedure, shortened: as §1

NIH3T3 [2] = assay: as above; settings: Five cell lines viability, CellTiter-Glo ATP luminescence, 48-72 h; max response: stronger effect = lower value
Procedure, shortened: as §1

HACAT [3] = assay: qHTS assay to identify novel small-molecules to repurpose for Merkel cell carcinoma treatment (AID 1296009); settings: MCC and control cell lines, CellTiter-Glo viability, 72 h
Procedure, shortened: (§2)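 Cells exposed to NPC (8-point) and MIPE (11-point) compound dilutions for 72 hr at 37 degree celsius; viability read by CellTiter-Glo luminescence, normalized to no-cell and DMSO in-plate controls.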

MCC-13 = assay: as above; settings: MCC and control cell lines, CellTiter-Glo viability, 72 h; series mostly up to 46 µM
Procedure, shortened: as §2

MCC-26 = assay: as above; settings: MCC and control cell lines, CellTiter-Glo viability, 72 h; series mostly up to 46 µM
Procedure, shortened: as §2

MKL-1 = assay: as above; settings: MCC and control cell lines, CellTiter-Glo viability, 72 h; series mostly up to 46 µM
Procedure, shortened: as §2

MKL-2 = assay: as above; settings: MCC and control cell lines, CellTiter-Glo viability, 72 h; series mostly up to 46 µM
Procedure, shortened: as §2

NIH3T3 [4] = assay: as above; settings: MCC and control cell lines, CellTiter-Glo viability, 72 h; at 44.8 µM (top of the series) unless noted
Procedure, shortened: as §2

HEK293T = assay: as above; settings: MCC and control cell lines, CellTiter-Glo viability, 72 h; at 44.8 µM (top of the series) unless noted
Procedure, shortened: as §2

PC15 = assay: qHTS profiling for inhibitors of Plasmodium falciparum proliferation (AID 504749);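 also: 0% = DMSO vehicle and full inhibition = artemisinin control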; settings: P. falciparum in erythrocytes, SYBR Green DNA, 72 h; series mostly up to 28.7 µM
Procedure, shortened: (§3)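 P. falciparum-infected erythrocytes (0.3% parasitemia, 2.5% hematocrit final) were exposed to compounds for 72 h at 37 C in 5% CO2, then lysed with SYBR Green buffer overnight at room temperature; parasite DNA fluorescence was normalized to artemisinin and DMSO controls.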

PC26 = assay: as above; settings: P. falciparum in erythrocytes, SYBR Green DNA, 72 h; series mostly up to 28.7 µM
Procedure, shortened: as §3

PC49 = assay: as above; settings: P. falciparum in erythrocytes, SYBR Green DNA, 72 h; series mostly up to 28.7 µM
Procedure, shortened: as §3

SC27B = assay: as above; settings: P. falciparum in erythrocytes, SYBR Green DNA, 72 h; series mostly up to 28.7 µM
Procedure, shortened: as §3

TAB109 = assay: as above; settings: P. falciparum in erythrocytes, SYBR Green DNA, 72 h; series mostly up to 28.7 µM
Procedure, shortened: as §3

TAB113 = assay: as above; settings: P. falciparum in erythrocytes, SYBR Green DNA, 72 h; series mostly up to 28.7 µM
Procedure, shortened: as §3

TAB165 = assay: as above; settings: P. falciparum in erythrocytes, SYBR Green DNA, 72 h; series mostly up to 28.7 µM
Procedure, shortened: as §3

W2 = assay: as above; settings: P. falciparum in erythrocytes, SYBR Green DNA, 72 h; series mostly up to 28.7 µM
Procedure, shortened: as §3

[5] = at 44.8 µM (top of the series) unless noted
Also: nearly all actives have a fitted effect of over 60% in size.

CCCCS(=O)(=O)N[C@@H](Cc1ccc(OCCCCC2CCNCC2)cc1)C(=O)O
inactive: max response (CRL-7250) -2.86% and 2.79% | max response (HEK293) -5.53% and -1.56% | max response (HaCat [1]) -0.76% | outcome (HaCat [1]) | max response (KB-3-1) -7.62% | outcome (KB-3-1) | max response (NIH3T3 [2]) -1.76% | outcome (NIH3T3 [2]) | outcome (HACAT [3]; [5]) | Potency (MCC-13) | Potency (MCC-26) | Potency (MKL-1) | Potency (MKL-2) | outcome (NIH3T3 [4])

OC[C@H]1O[C@H](O[C@]2(CCl)O[C@H](CCl)[C@@H](O)[C@@H]2O)[C@H](O)[C@@H](O)[C@H]1Cl
inactive: outcome (CRL-7250) | max response (HEK293) -9.55% | outcome (HEK293) | max response (HaCat [1]) -7.79% and -6.26% | max response (NIH3T3 [2]) -17.4% | outcome (NIH3T3 [2]) | outcome (HEK293T) | Potency (MCC-13) | Potency (MCC-26) | Potency (MKL-1) | Potency (MKL-2) | outcome (NIH3T3 [4])

CN1CCC[C@@H]1c1cccnc1
inactive: Potency (PC15) | Potency (PC26) | Potency (PC49) | Potency (SC27B) | Potency (TAB109) | Potency (TAB113) | Potency (TAB165) | Potency (W2) | max response (CRL-7250) -7.79% | max response (HEK293) -4.75% | outcome (HaCat [1]) | max response (KB-3-1) -0.673% | max response (NIH3T3 [2]) 0.585% | outcome (HACAT [3]; [5]) | Potency (MCC-13) | Potency (MCC-26) | Potency (MKL-1) | Potency (MKL-2)

O=c1[nH]c(=O)n([C@H]2CCCO2)cc1F
inactive: max response (CRL-7250) 4.85% and -6.48% | max response (HEK293) 1.04% | outcome (HEK293) | outcome (HaCat [1]) | max response (KB-3-1) 8.54% | max response (NIH3T3 [2]) -5.35% | outcome (HACAT [3]; [5]) | outcome (HEK293T) | Potency (MCC-13) | Potency (MCC-26) | Potency (MKL-1) | Potency (MKL-2)

CCOC(=O)OC(C)OC1=C(C(=O)Nc2ccccn2)N(C)S(=O)(=O)c2ccccc21 (centres undefined)
inactive: Potency (PC15) | Potency (PC26) | Potency (PC49) | Potency (SC27B) | Potency (TAB109) | Potency (TAB113) | Potency (TAB165) | outcome (CRL-7250) | outcome (HEK293) | outcome (HaCat [1]) | max response (KB-3-1) 2.11% | max response (NIH3T3 [2]) 3.47% | outcome (HACAT [3]; [5]) | outcome (HEK293T) | Potency (MCC-13) | Potency (MCC-26) | Potency (MKL-1) | Potency (MKL-2)

Cc1onc(-c2c(Cl)cccc2Cl)c1C(=O)N[C@@H]1C(=O)N2[C@@H]1SC(C)(C)[C@@H]2C(=O)O
inactive: max response (CRL-7250) -3.36% and -1.59% | max response (HEK293) -5.63% | outcome (HEK293) | max response (HaCat [1]) -4.29% | max response (KB-3-1) -7.64% and 7.08% | max response (NIH3T3 [2]) -14.9% and -2.17% | outcome (HEK293T) | Potency (MCC-13) | Potency (MCC-26) | Potency (MKL-1) | Potency (MKL-2)

O=C1c2ccccc2C(=O)C1c1ccccc1
inactive: Potency (PC15) | Potency (PC26) | Potency (PC49) | Potency (SC27B) | Potency (TAB109) | Potency (TAB113) | Potency (TAB165) | Potency (W2) | max response (CRL-7250) -3.39% | outcome (HEK293) | outcome (HaCat [1]) | max response (KB-3-1) -18.6% | outcome (NIH3T3 [2]) | outcome (HACAT [3]; [5]) | outcome (HEK293T) | Potency (MCC-13) | Potency (MCC-26) | Potency (MKL-1) | Potency (MKL-2) | outcome (NIH3T3 [4])

Cc1c(C(C)C)c(=O)n(-c2ccccc2)n1C
inactive: Potency (PC15) | Potency (PC26) | Potency (PC49) | Potency (SC27B) | Potency (TAB109) | Potency (TAB113) | Potency (TAB165) | Potency (W2) | max response (CRL-7250) 0.671% | outcome (HEK293) | outcome (HaCat [1]) | max response (KB-3-1) -0.49% | max response (NIH3T3 [2]) 0.732% | outcome (HACAT [3]; [5]) | outcome (HEK293T) | Potency (MCC-13) | Potency (MCC-26) | Potency (MKL-1) | Potency (MKL-2)

Cc1ncc(CSSCc2cnc(C)c(O)c2CO)c(CO)c1O
inactive: Potency (PC15) | Potency (PC26) | Potency (PC49) | Potency (SC27B) | Potency (TAB109) | Potency (TAB113) | Potency (TAB165) | Potency (W2) | max response (CRL-7250) -3.39% | outcome (HEK293) | outcome (HaCat [1]) | max response (KB-3-1) -0.0269% | max response (NIH3T3 [2]) 4.82% | outcome (HACAT [3]; [5]) | outcome (HEK293T) | Potency (MCC-13) | Potency (MCC-26) | Potency (MKL-1) | Potency (MKL-2)

NC[C@H]1O[C@H](O[C@H]2[C@H](O)[C@@H](O[C@H]3O[C@H](CO)[C@@H](O)[C@H](N)[C@H]3O)[C@H](N)C[C@@H]2N)[C@H](N)[C@@H](O)[C@@H]1O
inactive: max response (CRL-7250) -9.82% | max response (HEK293) -0.173% | outcome (HaCat [1]) | max response (KB-3-1) -1.35% and -3.36% | max response (NIH3T3 [2]) 1.61% | outcome (HACAT [3]; [5]) inactive [at 17.4 µM] | Potency (MCC-13) | Potency (MCC-26) | Potency (MKL-1) | Potency (MKL-2)

CN=C(NC#N)Nc1ccc(C2=NNC(=O)CC2C)cc1 (centres undefined)
inactive: Potency (PC26) | Potency (W2) | max response (CRL-7250) -12.9% | outcome (HEK293) | outcome (HaCat [1]) | max response (KB-3-1) 6.06% | max response (NIH3T3 [2]) -5.93% | outcome (HACAT [3]; [5]) | outcome (HEK293T) | Potency (MCC-13) | Potency (MCC-26) | Potency (MKL-1) | Potency (MKL-2)

CC(=O)OCC(=O)[C@@]1(O)[C@H](C)C[C@H]2[C@@H]3CCC4=CC(=O)C=C[C@]4(C)[C@@]3(F)[C@@H](O)C[C@@]21C
inactive: max response (CRL-7250) 0.495% and 1.45% | max response (HEK293) -2.05% | outcome (HEK293) | max response (HaCat [1]) -3.13% and -0.939% | max response (NIH3T3 [2]) 4.69% | outcome (NIH3T3 [2]) | outcome (HEK293T) | Potency (MCC-13) | Potency (MCC-26) | Potency (MKL-1) | Potency (MKL-2) | outcome (NIH3T3 [4])

Cc1nc2n(c(=O)c1CCN1CCC(c3noc4cc(F)ccc34)CC1)CCC[C@H]2O
inactive: max response (CRL-7250) -3.73% | outcome (CRL-7250) | max response (HEK293) -1.89% | outcome (HEK293) | outcome (HaCat [1]) | max response (KB-3-1) -12.7% and -2.14% | max response (NIH3T3 [2]) 1.23% | outcome (NIH3T3 [2]) | outcome (HACAT [3]; at 17.4 µM (top of the series)) | outcome (HACAT [3]; at 44.8 µM (top of the series)) | outcome (HEK293T) | Potency (MCC-13) | Potency (MCC-26) | Potency (MKL-1) | Potency (MKL-2) | outcome (NIH3T3 [4]) inactive [at 17.4 µM]
